# Measurements as given in PubChem BioAssay (NCI).
# About 83,000 compounds went through this panel and 20% of them were active in at least one assay; those are over-represented in the sample as a whole.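 Compound tested at a single concentration for 48 hours in 96-well plates; a percent growth value below 10 was scored as active.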 A number with no mark means an inactive call. Calls of active or inactive are those of the source.
# Assays:
# Assay in all cases: NCI-60 one-dose screen, 48 h (100 = growth as untreated, 0 = no growth, -100 = all killed)
# Conditions in all cases: 10 µM unless noted
# NCI-H23 lung = system: NCI-H23 lung
# NCI-H226 lung = system: NCI-H226 lung
# NCI-H322M lung = system: NCI-H322M lung
# HOP-62 NSCLC = system: HOP-62 NSCLC
# NCI-H460 lung = system: NCI-H460 lung
# HOP-92 NSCLC = system: HOP-92 NSCLC
# NCI-H522 lung = system: NCI-H522 lung
# A549/ATCC NSCLC = system: A549/ATCC NSCLC
# 786-0 renal = system: 786-0 renal
# COLO 205 colon = system: COLO 205 colon
Structure (SMILES),growth (NCI-H23 lung),growth (NCI-H226 lung),growth (NCI-H322M lung),growth (HOP-62 NSCLC),growth (NCI-H460 lung),growth (HOP-92 NSCLC),growth (NCI-H522 lung),growth (A549/ATCC NSCLC),growth (786-0 renal),growth (COLO 205 colon)
COc1ccc(/C=c2\c(=O)n(-c3ccccc3)c3nn4c(n23)=NNC42CCCCC2)cc1,92.7%,75.8%,96.3%,87.7%,101%,94.1%,90.3%,104%,106%,105%
COc1ccc2[nH]cc(C(c3ccc(Cl)cc3)N3CCCC3)c2c1 (stereo not given),93.2%,98.2%,94.3%,97.6%,101%,79.2%,82.1%,98.8%,102%,114%
COc1cccc(CC(C)=C(c2ccc(OCCCN(C)C)cc2)c2ccc(OCCCN(C)C)cc2)c1,-66.9% (active),-18.9% (active),-95% (active),-81% (active),-90.2% (active),-53% (active),-77.3% (active),-81.5% (active),-85.6% (active),-74.1% (active)
COC(=O)/C=C/c1cc(OC(C)=O)c2c(c1)[C@@H](C(=O)OC)[C@H](c1ccc(OC(C)=O)c(OC(C)=O)c1)O2,20.7%,-7.97% (active),60%,24%,11.4%,12.9%,-25.3% (active),20.6%,21.5%,47.1%
CC(=O)OC1Oc2cc(C)c(C)cc2-c2oc(=O)c(-c3ccc(F)cc3)cc21 (stereo not given),65.2%,102%,113%,77.8%,38%,80%,14.7%,52.5%,56.3%,79.2%
NC(N)=N/N=C\c1ccc(OCc2ccccc2)cc1,84%,46.4%,93.4%,62.8%,96.4%,40.2%,77.3%,82.8%,81.7%,-62.8% (active)
COc1ccc(C2=Nn3c(nnc3-c3ccc(Cl)cc3N)SC2)cc1,105%,102%,109%,103%,104%,94.1%,85.6%,103%,107%,108%
O=C(C(=O)c1cccnc1)c1cccnc1,98.8%,115%,117%,98.4%,111%,103%,-0.192% (active),111%,101%,174%
COc1cc(-c2n/c(=C\c3c(O)[nH]c4cc(Cl)ccc34)cc3c2=Nc2ccccc2-3)cc(OC)c1OC,45.2%,89.9%,62.3%,23.3%,59.7%,27.2%,54.6%,59.5%,34.5%,58.6%
Cc1cc(C)cc(Nc2cc(C)nc3nc(C(F)(F)F)nn23)c1,40%,37.8%,25%,47.8%,11%,69.8%,6.54% (active),27.5%,36.6%,16.7%
Cc1ccc(-c2nc3ccccc3c(=O)n2/N=C/c2cccc3ccccc23)cc1,77.6%,79.2%,54.7%,83.1%,69.1%,74.2%,53.4%,80.1%,87.3%,73.8%
NC(=Nc1ccccc1)SCCCSC(N)=Nc1ccccc1,92.6%,93.6%,81.8%,96.5%,100%,41.6%,69.2%,89.5%,102%,78.7%
COc1c(B(O)O)cccc1-c1nc2ccc3[nH]ncc3c2c2c1CCCC2,15.5%,-10.6% (active),16%,7.22% (active),8.49% (active),32.8%,15.1%,8.01% (active),25.9%,4.2% (active)
COc1cc2nccc(Oc3ccc(NC(=O)C4(C(=O)Nc5ccc(F)cc5)CC4)cc3)c2cc1OC(=O)c1ccc(N)cc1,37.8%,55.7%,43%,11.7%,24.7%,-13.3% (active),21.4%,33.6%,-17.4% (active),-36.5% (active)
COc1ccc(-c2nc(-c3cc(OC)cc(OC)c3)[nH]c2-c2ccc(OC)cc2)cc1,39.1%,48.7%,60.6%,91.8%,48%,23.7%,20.9%,46.7%,63.8%,34.2%
CN1CCN(Cc2ccc(NC(=O)c3cncc(C#Cc4cnc5cccnn45)c3)cc2C(F)(F)F)CC1,-7.84% (active),-3.9% (active),6.52% (active),-6.79% (active),-12.6% (active),-9.42% (active),-37.1% (active),4.87% (active),6.51% (active),-48.1% (active)
CCCCN(CCCC)CCC(=O)c1ccc(OC)c2ccccc12,111%,95.7%,104%,101%,109%,-13.7% (active),90.6%,80.1%,65.5%,60.1%
COc1ccc(CCN2COc3c([C@@H](C)CCC=C(C)C)ccc(C)c3C2)cc1OC,39.1%,82.3%,88.2%,73.4%,34.5%,-1.29% (active),64.7%,74.3%,52.4%,-92.9% (active)
c1ccc(-c2[nH]c3ccccc3c2-c2ccccc2)cc1,82%,91.4%,82.2%,90%,82.5%,8.71% (active),91.8%,84.5%,83.9%,107%
Cc1nc([C@H]2CC[C@H]3[C@@H]4CCC5=CC(=O)CC[C@]5(C)[C@H]4CC[C@]23C)cs1,49.9%,76.9%,116%,104%,41.5%,85%,22%,63.3%,62.7%,97.5%
COc1ccc(-c2[nH]nc(N)c2-c2cc(OC)c(OC)c(OC)c2)cc1,17.4%,68.3%,7.95% (active),22%,7.6% (active),31.3%,-32% (active),19.3%,24%,-61.6% (active)
CCCCCCCCCCCCCCCCCC1=NC(C)(C)CN1C(C)(C)CO,-14.5% (active),22.9%,16.3%,-100% (active),-100% (active),-6.66% (active),-84.8% (active),-93.8% (active),-37.5% (active),-99.8% (active)
C/C=C(\C)C(C(=O)NC1CCCCC1)N(C(=O)C1CCc2cc(F)ccc2O1)c1ccc([N+](=O)[O-])cc1 (stereo not given),91.9%,72.5%,92.8%,87.3%,82.5%,92.6%,81.9%,79.1%,90.1%,98.7%
Cc1cc(C)c2c(n1)sc1c(Nc3ccc(OCc4ccccc4)cc3)ncnc12,101%,96.2%,92.8%,101%,98.8%,88.2%,90.1%,101%,97.8%,111%
CN1CCN(Cc2ccc(NC(=O)c3ccc(C#N)c(C#Cc4cnc(N)c5ncccc45)c3)cc2C(F)(F)F)CC1,96.8%,59.4%,96.7%,87.2%,21.7%,81.9%,98.4%,90.6%,-80.3% (active),77.7%
CCN(CC)c1ccc2nc3c4ccccc4c(=O)cc-3n(-c3ccccc3)c2c1,-3.45% (active),5.4% (active),-23.5% (active),9.84% (active),-41.5% (active),-7.83% (active),-8.95% (active),11.6%,4.36% (active),-55.1% (active)
COc1cc(OC)cc(-c2n/c(=C\c3c(O)[nH]c4ccc(Cl)cc34)cc3c2=Nc2ccccc2-3)c1,34%,84.3%,93.2%,72.5%,43.3%,92.6%,60.7%,58.5%,39.3%,90.5%
